Reference: ChEMBL document CHEMBL3988442, “University of Dundee, Small-Polar-MMV Screening Library” (2021)
About 13,000 (27%) of roughly 48,000 compounds showed an effect of 50% or more. The list shows a part of the results.

The compounds below were run on Wolbachia pipientis (assay: Anti-Wolbachia Cell-Based Screen). Details: 5 µM.
Assay type: functional
Parameters: scale not given: in the data most compounds retested in dose-response had high values
CCOc1cc(CNCc2nc(C)cc(=O)[nH]2)c(Cl)cc1OC(C)C was tested, and the “Percent Effect” value was -17.65%. For O=C(C1CC1)N1CC[C@H]2C(=O)N(c3ccsc3)CCO[C@H]2C1, the “Percent Effect” value was 9.146%. In the case of COc1ccc(F)cc1C[S+]([O-])CC(=O)NCC(C)C (stereo not drawn), the “Percent Effect” value is reported as -12.33%. For O=C(CN1CCc2c(ncn2C2CC2)C1)NC1CC1, the “Percent Effect” value was -2.463%. In the case of Cc1csc(CN2CCC[C@]3(C[C@@H](OCC4CC4)CO3)C2)n1.O=C(O)C(F)(F)F, the “Percent Effect” value is reported as 105.3%. CN(C)CC1CN(c2ncnc3[nH]ccc23)CCO1 (stereo not drawn) was tested, and the “Percent Effect” value was 4.502%. N#Cc1cn(CCCN2CCc3ccccc3C2)c(=O)[nH]c1=O was tested, and the “Percent Effect” value was -8.057%. NC(=O)C(Nc1cccc(CO)c1)c1ccc(Br)cc1 (stereo not drawn) was tested, and the “Percent Effect” value was -1.327%. CC/C=C(/C)C(=O)NCc1ccnc(OC2CCOCC2)c1 was tested, and the “Percent Effect” value was -6.645%. In the case of Cc1ncsc1C(=O)N1CC[C@@H]2[C@@H](CC1)OCCN2c1cccnc1, the “Percent Effect” value is reported as -15.36%. Cc1n[nH]c(CN2CCN(C(=O)C3CCC3)[C@@H]3CS(=O)(=O)C[C@@H]32)n1 was tested, and the “Percent Effect” value was -3.785%. With CC(O)CN(CC(=O)NC(=O)NC1CC1)c1ccccc1 (stereo not drawn) the “Percent Effect” value was 10.44%. For O=C(CNc1ccc(OC2CCOC2)cc1)NCc1ccco1 (stereo not drawn), the “Percent Effect” value was 104.1%. For CS(=O)(=O)NCC1CCCN(C(=O)c2ccc3c(c2)CCC3)C1 (stereo not drawn), the “Percent Effect” value was -4.65%. For CN(Cc1nc(-c2cccs2)no1)Cc1nc2c(s1)CCCC2, the “Percent Effect” value was -10.58%. CCOc1ccc(CN2CC[C@@](C)(O)[C@@H](Cc3ccccc3)C2)cn1 was tested, and the “Percent Effect” value was 4.384%. In the case of CN1CCC2(CCC1=O)CCN(C(=O)Cc1ccc(O)c(F)c1)CC2, the “Percent Effect” value is reported as 0.2124%. For COCCn1/c(=N/C(=O)C(C)C)sc2cc(Cl)ccc21, the “Percent Effect” value was 4.263%. O=C(O)C(F)(F)F.O=C1[C@H]2CN(S(=O)(=O)c3ccccc3)C[C@H]2CN1Cc1cccnc1 was tested, and the “Percent Effect” value was 108.5%. With O=C(c1cc(F)ccc1F)C1CCN(C(=O)c2ccco2)CC1 the “Percent Effect” value was 137.2%. CC(C)Nc1ncnc2c1CCN(C(=O)Cc1ccccn1)CC2.O=C(O)C(F)(F)F was tested, and the “Percent Effect” value was 17.78%. In the case of O=C(c1ccc(Cl)s1)N1CCC2(CNS(=O)(=O)c3cnccc3O2)C1 (stereo not drawn), the “Percent Effect” value is reported as 130.4%. For COC(=O)c1sc(C(F)(F)F)cc1OC, the “Percent Effect” value was 102.8%. With COc1c(C)cnc(CN2CCC(C(=O)N(C)C)CC2)c1C the “Percent Effect” value was 2.904%. O=C1CCC(c2nc(C3CCN(C(=O)C4CC4)CC3)no2)N1 (stereo not drawn) was tested, and the “Percent Effect” value was 107.7%. With Cc1cnc(NCC(C)(C)N2CCOCC2)nc1 the “Percent Effect” value was -8.824%. For CN(Cc1cccnc1)[C@@H]1CN(c2ncc(F)cn2)[C@@H]2CCCO[C@H]12, the “Percent Effect” value was 115.7%. For COc1ccc(CNC(=O)NC2CCN(CC(F)F)CC2)cc1C, the “Percent Effect” value was 8.282%. COC1CCN(Cc2csc(C(C)C)n2)CC1 was tested, and the “Percent Effect” value was -2.369%. COCC(NC(=O)NCc1sccc1C)c1ccco1 (stereo not drawn) was tested, and the “Percent Effect” value was -5.912%. For Cc1cnc(C)c(N2C[C@H]3OC(=O)N(C4CCCC4)[C@H]3C2)n1, the “Percent Effect” value was 94.65%. In the case of CN(C)C(=O)NC1COC2(CCN(Cc3nccn3C)CC2)C1 (stereo not drawn), the “Percent Effect” value is reported as 15.08%. NS(=O)(=O)CCNC(=O)c1cc(Br)c2c(c1)OCCO2 was tested, and the “Percent Effect” value was 3.55%.
